Bioassay records as filed in PubChem.
SARS 3CLpro inh = SARS-CoV 3CLpro protease inhibition; recombinant SARS-CoV 3CLpro, quenched FRET peptide cleavage; AID 1706; inhibition, % at 6 µM; P0C6X7; 290,000 tested, 0.14% active; in the data active = inhibition above about 12%
BoNT F protease = blocks Botulinum neurotoxin F light chain protease | Multiplex microsphere protease cleavage assay, flow cytometry | inhibition, % at 10 µM | 360,000 tested, 0.22% active | AID 588497; in the data active = inhibition above about 35%, passing the limit was not always enough; inconclusive = no clear call, values can overlap the other calls
Anthrax LF prot = anthrax lethal factor protease inhibition. P15917. multiplex microsphere protease cleavage assay, LF. inhibition, % at 10 µM. 360,000 tested, 0.12% active. AID 588501
Target sequence (P15917 whole entry, looked up): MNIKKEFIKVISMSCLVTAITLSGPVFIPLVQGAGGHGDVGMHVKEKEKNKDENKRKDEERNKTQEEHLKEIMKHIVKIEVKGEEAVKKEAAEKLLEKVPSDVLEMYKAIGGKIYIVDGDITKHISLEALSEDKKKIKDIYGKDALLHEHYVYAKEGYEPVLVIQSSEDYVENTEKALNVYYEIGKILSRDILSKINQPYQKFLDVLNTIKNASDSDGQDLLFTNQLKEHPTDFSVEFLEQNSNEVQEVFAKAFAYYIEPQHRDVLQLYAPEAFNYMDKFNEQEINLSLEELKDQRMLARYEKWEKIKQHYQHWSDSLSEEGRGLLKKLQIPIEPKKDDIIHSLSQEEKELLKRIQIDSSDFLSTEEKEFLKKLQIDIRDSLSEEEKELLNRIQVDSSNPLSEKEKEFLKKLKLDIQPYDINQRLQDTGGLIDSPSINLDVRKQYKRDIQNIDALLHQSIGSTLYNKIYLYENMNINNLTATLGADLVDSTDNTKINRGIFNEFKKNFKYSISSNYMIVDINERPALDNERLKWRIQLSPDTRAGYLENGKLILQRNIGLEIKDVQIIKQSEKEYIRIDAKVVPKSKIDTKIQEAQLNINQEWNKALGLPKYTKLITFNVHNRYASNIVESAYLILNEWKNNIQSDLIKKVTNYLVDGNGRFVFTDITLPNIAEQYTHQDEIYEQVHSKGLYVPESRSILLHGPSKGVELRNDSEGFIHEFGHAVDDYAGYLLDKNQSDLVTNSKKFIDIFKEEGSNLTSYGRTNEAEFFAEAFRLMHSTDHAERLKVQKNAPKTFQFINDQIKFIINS
Autofluor counter = counter-screen for toxin protease inhibitors: compound fluorescence | compound autofluorescence counterscreen, microsphere flow cytometry; hits give high values | fluorescence intensity (no concentration beside the values) | 360,000 tested, 3.1% active; in the data active = fluorescence intensity above about 16000; inconclusive = no clear call, values can overlap the other calls
BoNT-A LC inh2 = BoNT A light chain protease inhibition; multiplex microsphere protease substrate cleavage, flow cytometry; 360,000 tested, 0.17% active; AID 588499; inhibition, % at 10 µM
CCHFV vOTU inh = blocks the CCHF virus ovarian tumor domain protease. inhibition, % at 11.5 µM. 370,000 tested, 0.55% active. AID 651958. CCHFV vOTU protease, Pep-AMC fluorescence; in the data active = inhibition above about 30%
Of the large screens only hits and unclear results are named; the others gave an inactive call. The list is not random: actives were taken first. Their share in the collection is about 3.9%. Rule as the data show it, unless noted: active = inhibition above about 30%; inconclusive = no clear call, values can overlap the other calls; inactive = below that.

O=C1CCC(C(=O)OCC(=O)N2N=C3/C(=C/c4ccccc4)CCCC3C2c2ccccc2)N1 (centres undefined)	Autofluor counter 20500, BoNT-A LC inh2 inconclusive
CCCCOC(=O)Nc1cccc(C(C)=O)c1	Autofluor counter 16653
CC(Nc1nc(-c2ccccc2)nc2ccccc12)c1ccccc1 (centres undefined)	none
CCC(CO)[n+]1c(C)cc(/C=C2\Sc3ccccc3N2Cc2ccccc2)cc1C (centres undefined)	Anthrax LF prot 36, BoNT-A LC inh2 40
C/C(=N\Nc1cc(Cl)nc(C)n1)c1ccc(Cl)c(Cl)c1	none
Cc1ccc(CSCc2nc3ccccc3[nH]2)cc1	none
Cc1c(Cl)cccc1N1C(=O)C2ON(c3ccccc3)C(c3cccnc3)C2C1=O (centres undefined)	Autofluor counter 21730
O=C(Nc1nc2c(s1)CCCC2=O)c1cnccn1	Autofluor counter 23908
CCOC(=O)c1sc(NS(=O)(=O)c2ccccc2Cl)nc1C	Autofluor counter 26130
COC(=O)Nc1ccc(S(=O)(=O)NCCO)cc1	Autofluor counter 18225
CCC(=O)N1CCc2cc(S(=O)(=O)NCCC(=O)N3CCc4ccccc4C3)ccc21	none
O=C(NC(Cc1ccccc1)C(=O)O)c1ccccc1 (centres undefined)	none
O=C(COC(=O)C1(c2ccc(F)cc2)CCCC1)NC1CC1	Autofluor counter 17844
Cc1ccc(NC(=O)CNc2cccc(C)c2C)c(C)c1	none
CC(=O)Nc1cc(-c2ccc(CO)cc2)cn2c(-c3ccc(F)c(Cl)c3)cnc12	none (no result: SARS 3CLpro inh)
COc1ccc(N(CC(=O)NCCc2ccc(OC)c(OC)c2)S(=O)(=O)c2ccc(OC)c(OC)c2)cc1	none
O=C(Nc1nccs1)C1(C(=O)C2CC2)CC(c2ccccn2)=NO1 (centres undefined)	none (no result: SARS 3CLpro inh, BoNT F protease, Anthrax LF prot, Autofluor counter, BoNT-A LC inh2)
CCCc1ccc2oc(C(=O)N(Cc3nccn3C)C(C)C)c(C)c2c1	none
O=c1cc(CSc2ccccc2)nc(-c2ccncc2)[nH]1	none
COc1ccc(C2N(S(=O)(=O)c3ccccc3)CCN2S(=O)(=O)c2ccc(C)cc2)cc1 (centres undefined)	Autofluor counter 17266
O=S(=O)(c1ccc2c(c1)OCCO2)N1CCN(S(=O)(=O)c2ccccn2)CC1	none (no result: SARS 3CLpro inh)
CC1Cc2ccccc2N1C(=O)Cn1c(=O)cc(O)c2ccccc21 (centres undefined)	Autofluor counter 24078, BoNT-A LC inh2 inconclusive
Cc1cc(C(=O)O[C@H]2CCC[C@]3(C(=O)N(Cc4ccccc4)c4ccccc43)[C@H]2NC(=O)CCc2ccccc2)no1	none (no result: SARS 3CLpro inh, BoNT F protease, Anthrax LF prot, Autofluor counter, BoNT-A LC inh2)
COc1ccc(/C=C2\C(=O)NCC(=O)N2C)cc1	BoNT F protease 87.7, Anthrax LF prot 34.2
CN=C1S/C(=C\c2cc(C)n(-c3ccccc3F)c2C)C(=O)N1C	Autofluor counter 20537
CC(=NCCCn1ccnc1)c1c(O)n(C)c(=O)n(C)c1=O	Autofluor counter 19563
O=c1ccnc(SCn2nnc3ccccc3c2=O)[nH]1	Autofluor counter 21117
CCCC(=O)NC(C)C(c1cccs1)N1CCN(C)CC1 (centres undefined)	none
O=C(CSc1nnc(-c2ccccc2)n1-c1ccc(Cl)cc1)NN=Cc1c[nH]c2ccccc12	none (no result: SARS 3CLpro inh, BoNT F protease, Anthrax LF prot, Autofluor counter, BoNT-A LC inh2)
O=C(Nc1ccc2c(c1)OCO2)Nc1ccccn1	none
CCOc1ccc(-c2n[nH]c(=S)c3ccccc23)cc1	none
O=C(NC(NC(=S)Nc1cccc(C(=O)O)c1)C(Cl)(Cl)Cl)OCc1ccccc1 (centres undefined)	none
CCOc1ccc(/C=N/n2cnnc2)cc1	Autofluor counter 17072, BoNT-A LC inh2 inconclusive
CCOC(=O)C1CCN(C(=O)Nc2c(-c3ccccc3)noc2C)CC1	none
CC(=O)OCC(=O)C1(O)CCC2C3CCC4CC(O)CCC4(C)C3C(=O)CC21C (centres undefined)	none (no result: SARS 3CLpro inh)
CCc1nc2cc(Cl)c(Cl)cc2[nH]1	Autofluor counter 23720, BoNT-A LC inh2 inconclusive
Cc1cc(/C=C\c2ccc3cc(N(C)C)ccc3[n+]2C)c(C)n1-c1ccccc1	BoNT F protease active (no result: SARS 3CLpro inh, CCHFV vOTU inh)
Cc1ccc(S(=O)(=O)Nc2cc(=O)[nH]c(SCC(=O)Nc3cccc(C(F)(F)F)c3)n2)cc1	none
CC(C)OCCCn1c(=N)c(C(N)=S)cc2c(=O)n3ccccc3nc21	BoNT-A LC inh2 34.8
O=C(CC(O)(c1ccccc1)C(F)(F)C(F)F)c1cccs1 (centres undefined)	Autofluor counter 20372, BoNT-A LC inh2 inconclusive
CCN1/C(=C\c2ccc3cc(C)ccc3[n+]2CC)Sc2cc(C)c(C)cc21	BoNT-A LC inh2 42
O=C(CSc1nnnn1-c1ccccc1)N1CCc2ccccc2C1	Autofluor counter 22363
O=C(c1ccc(S(=O)(=O)NCc2ccco2)cc1)N1CCCC1	none
